From PubChem BioAssay (NCI)
About 83,000 compounds went through this panel and 20% of them were active in at least one assay; those are over-represented in the sample as a whole.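 Negative percent growth values reflect cell death: -40 means 40% of the cells present at the start died, and -100 means all died.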 Unmarked numbers belong to inactive results. Active and inactive are the calls of the source. How the source made its calls: active means growth percent below 10; inactive means the rest.

Experiments:
Test in all cases: NCI-60 one-dose screen, 48 h (100 = growth as untreated, 0 = no growth, -100 = all killed)
Settings in all cases: 10 µM unless noted
[1] = test system: HCT-15 colon
[2] = test system: HT29 colon
[3] = test system: SNB-19 CNS
[4] = test system: U251 CNS
[5] = test system: PC-3 prostate
[6] = test system: SK-MEL-5 melanoma
[7] = test system: UACC-62 melanoma
[8] = test system: LOX IMVI melanoma
[9] = test system: SK-MEL-28 melanoma
[10] = test system: SK-MEL-2 melanoma
[11] = test system: EKVX NSCLC
[12] = test system: SN12C renal
[13] = test system: UO-31 renal
[14] = test system: TK-10 renal
[15] = test system: ACHN renal
[16] = test system: CAKI-1 renal
[17] = test system: A498 renal
[18] = test system: CCRF-CEM leukemia
[19] = test system: MOLT-4 leukemia

SMILES | growth [1] | growth [2] | growth [3] | growth [4] | growth [5] | growth [6] | growth [7] | growth [8] | growth [9] | growth [10] | growth [11] | growth [12] | growth [13] | growth [14] | growth [15] | growth [16] | growth [17] | growth [18] | growth [19]
CC(C)(C)n1cc(-c2ccnc(NCCNS(=O)(=O)c3ccc(Cl)cc3)c2)c(-c2cccc(O)c2)n1 | 15.1% | 16.6% | 76.6% | 46.1% | 34.5% | 25% | 71.7% | 41.5% | 63.3% | 74.3% | 60.2% | 61.6% | 49.6% | 108% | 76.8% | 71.8% | 69.4% | 50.3% | 31.9%
COc1ccc(S(=O)(=O)NCCCNc2nccc(-n3ccc4cccnc43)n2)cc1 | 75.8% | 108% | 89.1% | 92.5% | 86.2% | 99.1% | 88.3% | 90.8% | 104% | 106% | 87.5% | 90.9% | 97.5% | 105% | 94.6% | 69.6% | 87.5% | 90% | 77.2%
Cc1ccc(S(=O)(=O)NCCNc2cc(-c3cn(C(C)(C)C)nc3-c3cccc(O)c3)ccn2)cc1 | 31.1% | 17.2% | 84.4% | 62.9% | 46.7% | 30.9% | 77% | 47.4% | 57.7% | 84.3% | 64.6% | 66.5% | 58% | 103% | 78.9% | 77% | 80.8% | 60.7% | 48.4%
Cc1c(C(=O)/C=C/c2csc3ccccc23)[n+](=O)c2ccccc2n1[O-] | 48.7% | 28.3% | 73.7% | 40.2% | 47.1% | 79.5% | 70.5% | 34.1% | 105% | 95.3% | 67.8% | 78.7% | 36.8% | 76.5% | 85% | 17% | 118% | 51.9% | 81.8%
S=c1[nH]nc(-c2cc3ccc2CCc2ccc(cc2)CC3)n1C1CC1 | 96.6% | 95.7% | 95.5% | 97.4% | 95.8% | 95.7% | 80.2% | 95% | 102% | 110% | 88.9% | 94.8% | 88.8% | 143% | 102% | 98.6% | 97.8% | 104% | 105%
CN(C)c1cccc2c(S(=O)(=O)/N=C(\N)Nc3nc4ccccc4s3)cccc12 | 42.9% | 48.2% | 53.6% | 55.4% | 48.2% | 40.5% | 42.8% | 51.7% | 78.9% | 15.3% | 71.3% | 88.4% | 56.8% | 91.4% | 84.2% | 54% | 74.5% | 69.1% | 60.6%
COc1cccc(-c2nc3sccn3c2-c2ccnc(NCCCNS(=O)(=O)c3ccc(C(F)(F)F)cc3)c2)c1 | 38.7% | 47.2% | 69.4% | 55.1% | 29.1% | 5.99% (active) | 43% | 55.3% | 72.4% | 65.7% | 46% | 47.9% | 29.7% | 85.5% | 56% | 40.3% | 43% | 40.4% | 26.4%
COc1cc(NC(N)=NCCC(C)(C)Oc2ccc(C(F)(F)F)cc2)ncc1C#N | -70.7% (active) | -79.4% (active) | 27.8% | -98.2% (active) | 13.4% | -95.8% (active) | -51.8% (active) | -97.2% (active) | -79.2% (active) | -38.5% (active) | 27.1% | -90.3% (active) | -23.5% (active) | -74.2% (active) | 2.74% (active) | 51.6% | 42.8% | -13.8% (active) | -20.8% (active)
